Test results taken from PubChem BioAssay (EPA / NIEHS).
“And” between values parts separate entries of the source, which are not always exact repeats. Equal values may be shown once. The source made the active and inactive calls. Rule for the calls: active = hit-call score of the fitted dose curve at least 0.9, where 1 is the maximum; inactive = score below 0.9.

read-out: Monokine induced gamma interferon (MIG), CXCL9 (gene 4283); test: BSK_hDFCGF_MIG: BioMAP Diversity Plus: hDFCGF Assay for Monokine induced gamma interferon (MIG) Biomarker Activity (AID 2283063); conditions: primary human foreskin fibroblasts; actives raise or lower the signal
Protocol: BSK_hDFCGF is a cell-based, multiplexed-readout assay that uses foreskin fibroblast, a human skin primary cell, with measurements taken at 24 hours after chemical dosing in a 96-well plate.BSK_hDFCGF_MIG is an assay component measured in the BSK_hDFCGF assay. It measures MIG antibody related to regulation of gene expression using ELISA technology.Data from the assay component BSK_hDFCGF_MIG was analyzed into 1 assay endpoint. This assay endpoint, BSK_hDFCGF_MIG, was analyzed with bidirectional fitting relative to DMSO as the negative control and baseline of activity. Using a type of binding reporter, gain or loss-of-signal activity can be used to understand changes in the signaling as they relate to the gene CXCL9. Furthermore, this assay endpoint can be referred to as a primary readout, because this assay has produced multiple assay endpoints where this one serves a signaling function. To generalize the intended target to other relatable targets, this assay endpoint is annotated to the cytokine intended target family, where the subfamily is chemotactic factor.
The levels of cell surface (or secreted, indicated by the prefix "s") biomarker endpoints were measured by ELISA. Overt cytotoxicity to cells in confluent adherent cultures (all systems other than the BT system) was assessed by measuring total protein levels using sulforhodamine B (SRB) staining in parallel cultures at the time of biomarker measurements, indicated as SRB endpoints. For proliferation assays for adherent cell types, individual cell types are cultured at sub-confluence and relative cell numbers quantified by SRB staining at time points optimized for each system (48 h: 3C and CASM3C systems; 72 h: BT and HDF3CGF systems; 96 h: SAg system). SRB was performed by staining cells with 0.1% SRB after fixation with 10% TCA and reading wells at 560 nm.Viability and proliferation of PBMC (T cells) was quantified by Alamar Blue reduction for the SAg and BT systems. For PBMC viability (referred to as PBMC Cytotoxicity within the assay endpoint names), cells were plated (75,000/well in a 96-well plate) and then chemical samples added for 1 h before addition of activators, SEB and TSST-1 (20 ng/mL final concentration each). Cells were incubated for 90 h. Then, Alamar Blue (20 uL/well) (Invitrogen, Cat DAL1100) was added for 6 h, and the plates were read with a fluorescence microplate reader at 546/580 nm (excitation/emission). For PBMC proliferation, cells were plated and activated as above but incubated for only 16 h prior to addition of Alamar Blue. Plates were read after 6 h.

Row | SMILES | outcome | AC50
1 | CC(=O)OC(C)(C)C1CC=C(C)CC1 (stereo not given) | inactive | 
2 | CC/C(=C(\c1ccccc1)c1ccc(OCCN(C)C)cc1)c1ccccc1 |  | 9.37 µM (active) and 11 µM (active)
3 | CCCO[Si](OCCC)(OCCC)OCCC | inactive | 
4 | CC(=O)CCC=C(C)CCC=C(C)C | inactive | 
5 | c1ccc2c(c1)-c1ccc3ccc4cccc5cc-2c1c3c45 | inactive | 
6 | CCCCCCCCCC(=O)OCC | inactive | 
7 | C[C@]12CC[C@@H]3c4ccc(O)cc4CC[C@H]3[C@@H]1CC[C@@H]2O | inactive | 
8 | C=C(F)C(=O)OC(C(F)(F)F)C(F)(F)F | inactive | 
9 | C=C(C)C(=O)OCCC(F)(F)C(F)(F)C(F)(F)C(F)(F)C(F)(F)C(F)(F)C(F)(F)C(F)(F)F | inactive | 
10 | CC1=CC(C)C(C=O)C(C)C1 (stereo not given) (tested in a mixture with another compound) | inactive | 
11 | CC(=O)OCC=C(C)CCC=C(C)CCC=C(C)C | inactive | 
12 | OCC(F)(OC(F)(F)C(F)(OC(F)(F)C(F)(F)C(F)(F)F)C(F)(F)F)C(F)(F)F (stereo not given) |  | 2.24 µM (active) and 2.52 µM (active)
13 | CCC(=O)OCC=Cc1ccccc1 | inactive | 
14 | CC(C)(CO)CO | inactive | 
15 | CCOC(=O)C=Cc1ccccc1 | inactive | 
16 | CCn1cc(C(=O)O)c(=O)c2ccc(C)nc21 | inactive | 
17 | CC(C)Cc1ccc(C(C)C(=O)O)cc1 (stereo not given) | inactive | 
18 | CCOC(=O)CCCCCCCCC(=O)OCC | inactive | 
19 | C#C[C@]1(O)CC[C@H]2[C@@H]3CCc4cc(O)ccc4[C@H]3CC[C@@]21C | inactive | 
20 | CCCCN(CCO)CCO | inactive | 

Row | SMILES | outcome | AC50
21 | C=C1CC/C=C(\C)CC[C@@H]2[C@@H]1CC2(C)C |  | 33.9 µM (active)
22 | O=C(c1ccc(OCCN2CCCCC2)cc1)c1c(-c2ccc(O)cc2)sc2cc(O)ccc12 |  | 32.1 µM (active)
23 | O=S(=O)(O)C(F)(F)C(F)(F)OC(F)(F)C(F)(F)F | inactive | 
24 | CC=CC(=O)C1=C(C)C=CCC1(C)C | inactive | 
25 | CCCCCCCCCCCCS |  | 17 µM (active)
26 | O=C(O)C(F)(F)OC(F)(F)C(F)(F)OC(F)(F)C(F)(F)C(F)(F)C(F)(F)F |  | 12 µM (active) and 48.6 µM (active)
27 | O=C(O)C(F)(F)C(F)(F)C(F)(F)C(F)(F)C(F)(F)C(F)(F)C(F)(F)C(F)F | inactive | 
28 | Nc1ccc(N)c([N+](=O)[O-])c1 | inactive | 
29 | O=S1(=O)CC(Cl)(Cl)C(Cl)(Cl)C1 |  | 0.794 µM (active)
30 | c1ccc(Sc2ccccc2)cc1 | inactive | 
31 | c1ccc(OCCOc2ccccc2)cc1 | inactive | 
32 | CCCCCCCC1CCCC1=O (stereo not given) | inactive | 
33 | COc1ccccc1NC(=O)CC(C)=O | inactive | 
34 | CCCCOCCOCCO | inactive | 
35 | CC1(C)[C@H](C=C(Cl)Cl)[C@H]1C(=O)OCc1cccc(Oc2ccccc2)c1 | inactive | 
36 | CC(C)(C)c1cccc(O)c1 | inactive | 
37 | O=C1OC2(c3ccc(O)cc3Oc3cc(O)ccc32)c2ccccc21 | inactive | 
38 | OCCN1CCOCC1 | inactive | 
39 | NC(=O)c1c(Cl)cccc1Cl | inactive | 
40 | COC(=O)c1ccc(C(=O)OC)cc1 | inactive | 
